Assay outcomes (PubChem BioAssay)
Most compounds without a hit are left out; they make up all but 11% or so of the library.
ALDH1A1 block – qHTS Assay for Inhibitors of Aldehyde Dehydrogenase 1 (ALDH1A1). Aldehyde dehydrogenase 1A1 (Homo sapiens), P00352. Purified ALDH1A1, NADH fluorescence, propionaldehyde substrate. Potency, µM (top dose mostly 75.3 µM), inactives show top-dose activity, negative = inhibition, actives largely listed as inhibitors. 7.3% of 220,000 active. AID 1030, 2008;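 further: potency means the concentration at half of the fitted maximal effect; plate controls were no enzyme wells and a reference inhibitor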
Target sequence (P00352 whole entry, looked up): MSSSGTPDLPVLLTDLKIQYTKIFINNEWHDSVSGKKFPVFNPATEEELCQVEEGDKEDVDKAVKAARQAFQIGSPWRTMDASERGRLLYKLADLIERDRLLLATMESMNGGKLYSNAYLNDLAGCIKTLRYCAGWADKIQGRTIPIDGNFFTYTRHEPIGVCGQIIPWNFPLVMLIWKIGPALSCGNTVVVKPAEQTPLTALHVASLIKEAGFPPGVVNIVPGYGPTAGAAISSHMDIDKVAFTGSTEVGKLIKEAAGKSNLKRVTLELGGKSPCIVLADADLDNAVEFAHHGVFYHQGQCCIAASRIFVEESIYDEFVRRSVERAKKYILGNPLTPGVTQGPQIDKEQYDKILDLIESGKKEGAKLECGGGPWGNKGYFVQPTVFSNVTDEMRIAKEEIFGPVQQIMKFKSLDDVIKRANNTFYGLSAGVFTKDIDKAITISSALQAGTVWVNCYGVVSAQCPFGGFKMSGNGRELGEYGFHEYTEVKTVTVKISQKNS
HPGD inh – qHTS Assay for Inhibitors of HPGD (15-Hydroxyprostaglandin Dehydrogenase); purified HPGD, NADH fluorescence kinetic, PGE2 substrate; AID 894, 2007; 4.3% of 150,000 active; 15-hydroxyprostaglandin dehydrogenase [NAD(+)] (Homo sapiens), P15428; Potency, µM, without a hit: at the top dose activity change, negative = inhibition, usual class: inhibitors; further: potency means the concentration at half of the fitted maximal effect
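20 nM HPGD preincubated 15 min at room temperature with compound in 50 mM Tris-HCl pH 8, 0.01% Tween 20. Started with 1 mM NAD+ and 30 uM prostaglandin E2; NADH fluorescence (360/450 nm) read 5 times over 30-s intervals, last minus first.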
PNC inhibitor – High Content Assay for Compounds that inhibit the Assembly of the Perinucleolar Compartment; PC3M PTB-GFP, PNC prevalence imaging, 16 h; stronger effect = lower value; activity change (PNC), negative = inhibition, % at 10 µM; 3.1% of 140,000 active; AID 2417, 2010;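 active means readout at or below -70, meaning at least 70% loss of cells showing the perinucleolar compartment, a nuclear body marking cancer cells; inconclusive means readout between -30 and a set limit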;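 further: plate controls were DMSO wells for no effect and camptothecin positive control wells for full effect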
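Compounds are pinned in duplicate onto adhered PC3M cells stably expressing GFP-tagged PTB and incubated 16 h at 37 C. Cells are then fixed, nuclei stained with Hoechst, and PNC-positive cells counted.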
* hit, by the source's call; ? = inconclusive; · = no result given; [ ] = dose if it differs, or a comment. Unless noted, the call rests on the fitted dose curve; in most records, active means well fitted inhibition curve with a large enough effect (not every such curve was filed as active); inconclusive means small, poorly fitted or top-dose-only effect, or another doubt; inactive means no such curve, though single readings can be large or run the other way. Unless noted, on the % scale 0 is the no-effect control and ±100 the full control effect.

SMILES	ALDH1A1 block	HPGD inh	PNC inhibitor
c1ccc(CN2CCN(CCOCCOc3ccc4c(c3)CCC4)CC2)cc1	10%	·	·
Cc1c(/C=N\NC(=O)c2ccc([N+](=O)[O-])cc2)cnn1C	3%	-11%	-109*
Cc1cc([N+](=O)[O-])nn1CC(=O)NCc1ccco1	-3%	-10%	23
COc1cc(-c2nnc(SC(C)C(=O)Nc3c(C)n(C)n(-c4ccccc4)c3=O)o2)cc(OC)c1OC (stereo unspecified)	25%	0%	2
CC(=O)Nc1cccc(NC(=O)Cc2nc(-c3ccccc3)sc2-c2ccc(C)cc2)c1	0%	-14%	7
O=C(Cn1c(COc2ccccc2)nc2ccccc21)Nc1cc(Cl)ccc1Cl	5%	-9%	38
COc1ccccc1/C=C1/SC(=O)N(CCC(=O)Nc2ccc(S(=O)(=O)Nc3nccs3)cc2)C1=O	25µM*	-17%	47
Cc1cc(C)nc(SCC(=O)N/N=C/c2cccs2)n1	3%	-13%	95
Cc1ccc(NC(=O)CSc2n[nH]c(-c3ccco3)n2)cc1	2%	·	·
CCOc1c(Br)cc(/C=C2/SC(=O)N(CC(=O)N3CCCC3)C2=O)cc1OC	2%	-21%	18
Cc1ccc(C(=O)Nc2ccc(NC(=O)c3cccs3)cc2)cc1[N+](=O)[O-]	11%	·	·
Cc1cccc(NC(=O)c2cc(S(=O)(=O)NCc3ccco3)ccc2F)c1C	?	-13%	?
Cc1nc2ccccc2c(=O)n1NC(=O)C1CC1C (stereo unspecified)	10%	·	·
COc1ccc(NC(=O)CC2SC(=NCc3ccccc3OC)NC2=O)cc1 (stereo unspecified)	-3%	0%	?
COc1ccc(N=N/C(=C\O)C(=O)c2ccco2)cc1	7.9µM*	·	·
CCCOc1ccc(NC(=O)CC2C(=O)N(CC)C(=S)N2CCNC(C)=O)cc1 (stereo unspecified)	-1%	-3%	-113*
C=CCC(C)(O)c1cccc(Br)c1 (stereo unspecified)	13%	-2%	·
COc1cc(/C=C2\SC(=S)N(Nc3ccccc3)C2=O)ccc1O	10µM*	-13%	-15
COc1ccccc1N1CCN(C(=O)c2ccc(CS(=O)(=O)c3ccccc3OC)o2)CC1	18µM*	-8%	?
CC(C)N(C)S(=O)(=O)c1ccc(Cl)c(C(=O)O)c1	1%	·	·
FC(F)(F)c1cccc(Cc2noc(CN3CCC(c4ccncc4)CC3)n2)c1	-4%	·	·
COc1ccc(NC(=O)[C@@H]2[C@@H]3C(=O)N(C4CCCCC4)C(=O)[C@@H]3C3c4ccccc4C=CN32)cc1 (stereo partly specified)	0.5µM*	-28%	34
C/C(=N\NC(=O)c1ccncc1)C12CC3CC(CC(C3)C1)C2	?	-9%	-118*
CCn1c(C)nc2cc(C(=O)NNS(=O)(=O)c3c(F)cc(F)c(Cl)c3F)ccc21	3%	·	·
CCOc1ccc(CC(=O)C2C(=O)CCCC2=O)cc1OCC	?	-2%	50
SMILES	ALDH1A1 block	HPGD inh	PNC inhibitor
COC(=O)C1=C(C)NC(=O)/C1=C\c1cc(C)n(-c2ccccc2)c1C	25µM*	·	·
O=C(CSc1nc2ccccc2c(=O)n1Cc1ccco1)c1ccc(F)cc1	11µM*	-30%	-2
CCOc1ccc(C(C)NC(=O)Nc2ccccc2C(=O)OC)cc1 (stereo unspecified)	?	-13%	57
C/C=C/Cn1c(SCc2ccccc2)nc2c1c(=O)[nH]c(=O)n2C	14µM*	20µM*	-4
COc1ccc(NC(=O)CC2SC(N)=NC2=O)c([N+](=O)[O-])c1 (stereo unspecified)	25µM*	·	·
NNC(=O)c1ccc(OCc2nc3ccccc3[nH]2)cc1	?	-14%	·
O=C(O)CCCC(=O)N1CCc2cc(S(=O)(=O)NCc3ccc(F)cc3)ccc21	15%	·	·
Cc1noc(C)c1CSCC(=O)N1CCN(c2ccc([N+](=O)[O-])cc2)CC1	22µM*	-7%	32
CC(=O)N(CN1C(=O)c2ccc([N+](=O)[O-])cc2C1=O)c1cccc(C(=O)O)c1	5%	·	·
Cc1ccccc1NC(=O)CSc1nnc(-c2ccoc2C)n1CCc1ccccc1	-12%	-8%	7
CCCCN1CC(COc2ccccc2)OC1=O (stereo unspecified)	-4%	-10%	5
COc1ccc(S(=O)(=O)N2CCC(C(=O)NCC3CCCO3)CC2)cc1C (stereo unspecified)	-14%	-14%	?
CC(C)(C=O)C1=CC(=O)c2ccccc2C1=O	1.6µM*	7.1µM*	-22
CCOC(=O)C1(C)/C(=N/Nc2ccccc2OC)C(=O)C(=O)N1c1ccccc1 (stereo unspecified)	24µM*	·	·
CCCC(=O)NCc1ccc2c(c1)cc(C)n2C	-5%	7.9µM*	47
O=C(COc1ccccc1)NCCc1cn2ccsc2n1	-4%	-13%	7
COc1c(C)cc(C(=O)C2CCCN(C(=O)c3cc(C)nc(C)n3)C2)cc1C (stereo unspecified)	-5%	·	·
Cc1occc1-c1nnc(SCC(=O)c2ccc(F)cc2)o1	32µM*	?	?
Cc1cc(C(=O)CSc2nnc(-c3ccco3)o2)c(C)n1Cc1ccco1	?	-3%	-7
Cc1cc(C)n(-c2c(C)[nH]c3ccccc23)n1	4%	·	·
NC(=O)c1ncc(C(F)(F)F)cc1Oc1ccc(C(F)(F)F)cc1	-5%	-14%	-2
COc1ccc(S(=O)(=O)n2nc(-c3ccc(Cl)cc3)cc2N)cc1OC	89µM*	-19%	-7
COC(=O)Nc1sc2c(c1C(N)=O)CCC(C)C2 (stereo unspecified)	-9%	·	·
O=C(CN1CCN(Cc2ccccc2)CC1)N/N=C\C=C/c1ccco1	?	-12%	32
Cc1ccc(CN2CCN(Cc3c[nH]c4ccccc34)CC2CCO)o1 (stereo unspecified)	-2%	·	·
SMILES	ALDH1A1 block	HPGD inh	PNC inhibitor
COc1ccc(OCC(=O)N2CCN(C(=O)c3ccco3)CC2)cc1	10µM*	-9%	-29
S=c1[nH]nc(COc2ccc(Cl)cc2)n1Cc1ccco1	-10%	·	·
COc1ccc(C2c3ccc(O)cc3Oc3ncn4nc(-c5ccco5)nc4c32)cc1OC (stereo unspecified)	6%	·	·
CC(C)COC(=O)/C(C#N)=C/c1c[nH]c2ccccc12	?	-7%	?
O=C(NCCC1=CCCCC1)C1CCN(C(=O)c2ccc(Cl)cc2)CC1	?	1%	51
COc1ccc(CCNC(=O)CCN2C(=O)c3cccc4cccc(c34)C2=O)cc1OC	5%	·	·
CC(C)[C@H](NC(=O)c1ccco1)C(=O)OCC(=O)N1CC(=O)Nc2ccccc21	14µM*	·	·
CCn1c2ccccc2c2nc3ccccc3nc21	?	-12%	?
Cc1nc(C)n(C(C)CC(=O)O)n1 (stereo unspecified)	0%	-3%	?
CCN(CC)c1ccc2c(Cl)c(Br)c(=O)oc2c1	3.2µM*	-18%	-25
CCOc1ccc(-c2nc(S(=O)(=O)c3ccccc3)c(N3CCOCC3)o2)cc1	-14%	·	·
O=C1CC(Nc2ccccc2)C(=O)N1c1ccc(N2CCOCC2)cc1 (stereo unspecified)	?	-14%	-104*
CNc1ncnc2c1ncn2[C@H]1C[C@H](OP(=O)(O)O)[C@H](COP(=O)(O)O)O1	-9%	-3%	·
CC(C)n1c(=S)[nH]c2scc(-c3cccs3)c2c1=O	13µM*	·	·
CC1CCN(C(=O)CSc2ccc(-c3ccc(F)cc3)nn2)CC1	-2%	10µM*	-2
